Our source for the Potency values is PubChem BioAssay AID504834 (National Center for Advancing Translational Sciences (NCATS), 2011).

The whole screen tested about 320,000 compounds, of which about 22,000 (6.9%) were called active. A call without a number means that no potency is given here. Another 27% or so got no clear call; they are omitted. Calls come from the whole dose curve; as a rule, active = well fitted inhibition curve with a large enough effect; inconclusive = small, poorly fitted or top-dose-only effect, or another doubt; inactive = no such curve, though single readings can be large or run the other way. This excerpt belongs to a sample that is enriched for actives.
Potency is the fitted concentration of half-maximal effect.

The experiment is described as follows: Primary qHTS for delayed death inhibitors of the malarial parasite plastid, 96 hour incubation. The conditions noted are these: P. falciparum luciferase reporter growth; series mostly up to 28.7 µM. The essentials:
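Two parasite generations (96 h, 37 C, 5% CO2) of compound exposure in infected erythrocytes (0.05% parasitemia, 2% hematocrit). Luciferase-reporter P. falciparum; decreased luminescence indicates inhibited growth, aimed at apicoplast-acting delayed death.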
As to `Cc1ccnc(NC(=O)CCNS(=O)(=O)c2ccc(C)c(C)c2)c1`, the Potency entry is “inactive”.
`O=c1cc(Cl)c2ccccc2n1-c1ccccc1`: the Potency entry was “inactive”.
In the case of `Cn1c(CCN2CCCC2)nc2cc(NS(=O)(=O)c3ccccc3)ccc21`, the Potency result was “inactive”.
Regarding `COc1ccc(CNC(=O)CCCn2nc(C)c([N+](=O)[O-])c2C)cc1`, the Potency entry is “inactive”.
On to `Cc1ccc(S(=O)(=O)NNC(=O)/C=C/c2cccc(F)c2)cc1`, for which the Potency result was “inactive”.
In the case of `COc1ccc(N2CCN(C(=O)C3CCN(S(=O)(=O)c4ccc(C)cc4)CC3)CC2)cc1`, the Potency entry is “inactive”.
On to `COc1ccc(CNC(=O)c2cc(C(=O)C3CC3)c[nH]2)cc1`, for which the Potency result is “inactive”.
For `NC1=C([N+](=O)[O-])C(c2ccccc2)C2=C(CCCC2=O)O1` (stereo not given) the value was “inactive”; for `COCCCNC(=O)CNC(=O)c1nn(-c2ccc(OC)cc2)c(=O)c2ccccc12`, “inactive”; for `CCCc1cc(-c2n[nH]c(=S)n2CC)c2ccccc2n1`, 1.65 µM (active).
For `CSc1ccc(C(=O)C2CCCN(C(=O)c3ccc(C)nc3)C2)cc1` (stereo not given), the Potency result is “inactive”.
On to `CN(Cc1ccccc1)C(=O)c1ccc(NC2=NC3CS(=O)(=O)CC3S2)cc1` (stereo not given), for which the Potency result was “inactive”.
For `CN(CC(=O)O)S(=O)(=O)c1ccc2oc3ccccc3c2c1` the value was “inactive”; for `COc1cc(CNCc2ccc(OC)c3ccccc23)cc(OC)c1OC`, “inactive”; for `CC(=O)c1ccc(N2CCN(CC(O)c3ccccc3)CC2)cc1` (stereo not given), “inactive”.
For the compound `CCOC(=O)C1(Cc2ccc(O)cc2)NC(c2ccccc2F)C2C(=O)N(C)C(=O)C21` (stereo not given), the Potency entry is “inactive”.
`CC(=O)c1cccc(NC(=S)N2CCCC2)c1`: the Potency result is “inactive”.
`O=C1CC(c2cccc(Br)c2)C2=C(CCCC2=O)N1` (stereo not given): the Potency entry is “inactive”.
Take `CCc1cccc(NC(=O)C2CCCN(S(=O)(=O)c3ccc4[nH]c(=O)ccc4c3)C2)c1` (stereo not given): the Potency result was “inactive”.
Next, `CSCCC(=O)N1CCCC(CNC(=O)c2ccccc2Cl)C1` (stereo not given): “inactive”; `CCc1ccc(NC(=O)CSc2nc3ccccc3c(=O)n2CCN2CCOCC2)cc1`: “inactive”; `O=C1NC(=O)C(CCc2ccccn2)(Cc2cccc(Cl)c2Cl)C(=O)N1c1ccc(Br)cc1` (stereo not given): “inactive”.
Next, `COC(=O)c1ccc(C23CC4(C2)[C@H](CN(Cc2cccnc2)[C@@H]4c2ccccc2)C3c2ccc(Cl)nc2)cc1` (stereo not given in full): 2.33 µM (active); `CCOC(=O)C1=C(C)NC(=O)N(C(C)=O)C1c1ccc(Cl)cc1` (stereo not given): 4.15 µM (active); `O=C(NCCN1CCOCC1)/C(=C/c1ccc(F)cc1)NC(=O)c1ccccc1`: “inactive”.
As to `NC1=NC(=O)S/C1=C\c1ccc(O)cc1`, the Potency entry is “inactive”.
Next, `CCCCCc1c(C)nc(N2CCN(Cc3ccc4c(c3)OCO4)CC2)[nH]c1=O`: “inactive”.
In the case of `O=C(O)c1ccc(S(=O)(=O)N2CCOCC2)o1`, the Potency entry is “inactive”.
For `Cc1c(C)c(C)c(S(=O)(=O)N2CCC3(CC2)OCCO3)c(C)c1C`, the Potency result was “inactive”.
Consider `CCOc1cccc(SCc2noc(C(=O)NC(C)C)c2C(=O)O)c1`, for which the Potency result was “inactive”.
For `Cn1c(Nc2cccc(Cl)c2)nc2ccccc21`, the Potency result is “inactive”.
Turning to `COc1ccc(CNC(=O)C2CCN(S(C)(=O)=O)CC2)cc1`, the Potency entry was “inactive”.
Next, `Cc1ccc(-c2nn(-c3ccccc3)cc2C(=O)NC2CCC(O)CC2)cc1` (stereo not given): “inactive”; `Cc1ccc(C(=O)C(C)OC(=O)Cc2n[nH]c(=O)c3ccccc23)cc1C` (stereo not given): “inactive”.
For the compound `CCCCNC(=O)c1ccc(-n2c(=S)[nH]c3ccccc3c2=O)cc1`, the Potency result was “inactive”.
Regarding `O=C(CSc1ccc(-c2ccc(Br)cc2)nn1)NCC1CCCO1` (stereo not given), the Potency entry was “inactive”.
Regarding `COc1cccc(OC)c1C(=O)N1CCN(Cc2cccnc2)CC1`, the Potency result is “inactive”.
With `Cc1c(NC(=O)CSCc2ccccc2)cccc1C(=O)O`, the Potency was 10.4 µM (active).
For `O=C(NCc1ccco1)C1CCCN1S(=O)(=O)c1ccccc1C(F)(F)F` (stereo not given), the Potency result is “inactive”.
For the compound `CCOC(=O)c1cc(C(=O)Nc2ccc(S(=O)(=O)Nc3ccc(OC)cc3)cc2)nn1C`, the Potency is 11.7 µM (active).
For `CC1CCN(C(=O)/C(=C\c2ccccc2F)NC(=O)c2ccccc2)CC1`, the Potency entry was “inactive”.
For the compound `Cc1ccc(-n2c(SCC(=O)N3CCC(C(=O)O)CC3)nc3ccccc3c2=O)cc1C`, the Potency entry was “inactive”.
For the compound `CCCCN1C(=O)C(=O)N(CC(=O)Nc2cccc(C(C)=O)c2)C1=O`, the Potency entry is “inactive”.
With `O=C(NCC(=O)N1CCN(c2ccccc2O)CC1)c1ccc2ccccc2c1`, the Potency is 6.57 µM (active).
In the case of `CCCN1CCn2c3c(c4cc(Br)ccc42)CCCC31` (stereo not given), the Potency is 1.85 µM (active).
As to `Nc1c(C(=O)Nc2ccc3c(c2)OCCO3)nnn1Cc1ccccc1`, the Potency result was “inactive”.
Consider `O=C(O)c1ccc(NC(=O)c2ccc(COc3ccc(Cl)cc3)o2)cc1`, for which the Potency result was “inactive”.
Turning to `COc1cc(/C=N/NC(=O)CNC(=O)c2ccncc2)ccc1OC(C)=O`, the Potency result was “inactive”.
In the case of `O=[N+]([O-])c1cccc(S(=O)(=O)NCc2ccccn2)c1`, the Potency result was “inactive”.
Take `OC(c1ccc(Cl)cc1)C(CN1CCOCC1)c1ccccc1` (stereo not given): the Potency is 2.08 µM (active).
For `CN(C)c1ccc(S(=O)(=O)NCC(=O)NCC2CCCCC2)cc1[N+](=O)[O-]` the value was “inactive”; for `COc1ccc(CNC(=O)COc2cccnc2[N+](=O)[O-])cc1`, “inactive”.
For `Cc1ccccc1OCC(=O)Nc1nc(C)c(C(=O)N(C)C)s1`, the Potency result was “inactive”.
`O=C(CCn1c(=S)[nH]c2cc3c(cc2c1=O)OCO3)NCc1ccc(Cl)cc1`: the Potency was 11.7 µM (active).
In the case of `O=C(O)CCn1c(O)c(C=C2N=c3ccccc3=N2)sc1=S`, the Potency was 4.65 µM (active).
Consider `CC(C)Cc1nnc(NC(=O)CN2C(=O)NC3(CCCCC3)C2=O)s1`, for which the Potency result was “inactive”.
Take `COc1ccc(NCCc2ccccn2)cc1`: the Potency entry is “inactive”.
Next, `CCN1C(=O)[C@@H]2[C@@H](c3ccc(-c4ccc(OC)cc4)c(OC)c3)N3CCC[C@@]3(C(=O)OC)[C@@H]2C1=O`: 10.4 µM (active); `O=C(O)c1cc(S(=O)(=O)Nc2ccc3cn[nH]c3c2)ccc1Br`: “inactive”.
For `O=C(NCC1(N2CCCCC2)CCCCC1)c1ccc(NS(=O)(=O)c2ccc(F)cc2)cc1`, the Potency is 10.4 µM (active).
Take `O=C(NCCCn1ccnc1)c1cc(Br)c(Br)s1`: the Potency result is “inactive”.
For the compound `CC(=O)c1c(C)[nH]c(C(=O)CN2C(=O)NC(C)(C)C2=O)c1C`, the Potency entry was “inactive”.
With `CCN(CC)Cc1c(C(=O)OC)nnn1-c1nonc1N`, the Potency entry is “inactive”.
Consider `O=C(O)c1cnn2c(C(F)(F)F)cc(-c3ccccc3)nc12`, for which the Potency result is “inactive”.
Turning to `CN(C)CCCn1c(SCc2ccc(Cl)cc2)nnc1-c1ccncc1`, the Potency is 2.94 µM (active).
